Assay outcomes deposited in PubChem BioAssay by National Center for Advancing Translational Sciences (NCATS).
SW480 rereplic: DNA re-replication induction in SW480 cells; SW480 DNA re-replication, Hoechst DNA content imaging, 48 h; Potency, µM (series often up to 46.1 µM), inactives show at the highest dose re-replication activation, most hits filed as activators; 1.8% of 340,000 active; also: % of control where 0% means no effect; nearly all actives have a fitted effect of over 55% in size
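Cells (250 per well) received 23 nL compound or DMSO by pin tool and were kept 48 hr at 37 C, 5% CO2. Nuclei were then stained with Hoechst for 40 min and scanned for DNA content.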
KB-3-1 cytotox: KB-3-1 parental cell cytotoxicity; KB-3-1 viability, CellTiter-Glo ATP luminescence, 72 h; Potency, µM (highest dose often 46.1 µM), most hits filed as cytotoxic; 1.4% of 400,000 active; also: % is scaled to controls: 0 for no effect and ±100 for the full control effect; nearly all actives have a fitted effect of over 60% in size
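Parental KB-3-1 adenocarcinoma cells in phenol-red-free DMEM with 10% FBS were pin-treated with compounds at several concentrations, incubated 72 h at 37 °C, and viability read by CellTiter-Glo luminescence; concentration-effect curves were fitted after normalization.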
HT1080 IDH1KD tx: toxicity to HT-1080 IDH1 knockdown cells (counter line); 2% of 360,000 active; HT-1080 IDH1 knockdown viability, ATP luminescence, 48 h; Potency, µM (doses to about 46.1 µM), inactives show at the top dose activity, negative = toxicity, hits mostly cytotoxic; AID 686971;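 also: 0% = DMSO wells and -100% = cell-free medium wells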
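Assay cells: HT-1080 with IDH1 knockdown, 750 per well, RPMI/5% FBS. Exposure: 48 h at 37 °C following 2 h pre-incubation. Read: CellTiter-Glo luminescence; fitted concentration-response, curve class assigned.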
HT1080-NT tox: kills 2HG-producing HT-1080-NT fibrosarcoma cells | 1.6% of 360,000 active | AID 686970 | HT-1080-NT fibrosarcoma viability, CellTiter-Glo ATP luminescence, 48 h | Potency, µM (titrated, usually from 46.1 µM), for the others: at the highest dose activity, negative = less viability, hits mostly cytotoxic;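 also: NT is the 2HG producing partner of a matched IDH1 knockdown line; 0% = DMSO-treated cells and -100% = media-only wells without cells; nearly all actives have a fitted effect of over 55% in size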
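HT-1080-NT fibrosarcoma cells (2HG-overproducing), 750 cells/well in RPMI with 5% FBS, dosed after 2 h and incubated 48 h at 37C. CellTiter-Glo luminescence normalized to DMSO and no-cell wells; concentration-response curves fitted and classed.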
KB-V1 MDR tox: KB-V1 MDR subline cytotoxicity | KB-V1 MDR cells viability, CellTiter-Glo, 72 h | 3.4% of 400,000 active | Potency, µM (series often up to 46.1 µM), hits mostly cytotoxic | AID 1347076; also: % is scaled to controls: 0 for no effect and ±100 for the full control effect; nearly all actives have a fitted effect of over 60% in size
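KB-V1 MDR subline cells in DMEM (phenol-red free, 10% FBS) exposed to compounds in qHTS concentration series for 72 h at 37 degrees C. Viability read by CellTiter-Glo luminescence; concentration-effect curves fitted after normalization and correction.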
MCF10A rereplic: DNA re-replication induction in MCF 10a cells; MCF 10A DNA re-replication, Hoechst nuclear intensity, 48 h; Potency, µM (highest dose often 46.1 µM), for inactives: top-dose activity, positive = re-replication, usual class: activators; 2.9% of 350,000 active; also: % of control where 0% means no effect; nearly all actives have a fitted effect of over 50% in size
* hit, by the source's call; [ ] = dose if it differs, or a comment. Compounds with a hit are over-represented: about 8% of the library has one in this group of screens. Calls follow the shape of the dose curve; as a rule, active = well fitted curve in the direction sought with a large enough effect; inconclusive = small, poorly fitted or top-dose-only effect, or another doubt; inactive = no such curve, though single readings can be large; an effect the other way counts as inactive or inconclusive. Potency is read from the fitted curve at half-maximal effect.

CCCN(CCC)C(=O)CSc1ncccc1C(=O)O was read as SW480 rereplic -6%, KB-3-1 cytotox inactive, HT1080 IDH1KD tx 12%, HT1080-NT tox 6%, KB-V1 MDR tox inactive and MCF10A rereplic 1%.
Screening COc1ccc(NC(=O)C2CCCN(C(=O)c3ccc(Cl)cc3)C2)cc1S(=O)(=O)N(C)C (centres undefined) returned SW480 rereplic -36%, KB-3-1 cytotox inactive, HT1080 IDH1KD tx 1%, HT1080-NT tox -4%[9.24 µM], KB-V1 MDR tox inconclusive and MCF10A rereplic 3%.
Screening Cc1cc(C)c(C(CC(=O)c2cccs2)C(C#N)C#N)c(C)c1 (centres undefined) returned SW480 rereplic inconclusive, KB-3-1 cytotox inconclusive, HT1080 IDH1KD tx inconclusive, HT1080-NT tox inconclusive, KB-V1 MDR tox inactive and MCF10A rereplic inconclusive.
For COc1cc(CN2CCc3nc(N4CCN(c5ncccn5)CC4)ncc3C2)cc(OC)c1OC the results were KB-3-1 cytotox inconclusive and KB-V1 MDR tox 6.5µM*.
`CCNC(=S)N/N=C/c1ccc(OCC(=O)Nc2ccc(C)cc2)cc1` gave SW480 rereplic inconclusive, KB-3-1 cytotox inactive, HT1080 IDH1KD tx 10µM*, HT1080-NT tox 5.6µM*, KB-V1 MDR tox inconclusive and MCF10A rereplic inconclusive.
Screening COc1ccc(-c2cnc(C(O)c3ccc(-c4ccccc4)cc3)[nH]2)cc1 (centres undefined) returned KB-3-1 cytotox inactive, HT1080 IDH1KD tx 0%, HT1080-NT tox -26% and KB-V1 MDR tox inactive.
`COc1ccc(N2C(N)=NC(N)=NC23CCCC3)cc1` gave SW480 rereplic -2%, KB-3-1 cytotox inactive, HT1080 IDH1KD tx 2%, HT1080-NT tox 5%, KB-V1 MDR tox inactive and MCF10A rereplic 16%.
Screening c1ccc(CNc2ccc3c(c2)ncn3C2CCCCC2)nc1 returned SW480 rereplic 23µM*, KB-3-1 cytotox inactive, HT1080 IDH1KD tx 7%, HT1080-NT tox 4%, KB-V1 MDR tox inactive and MCF10A rereplic 21µM*.
N=c1c(S(=O)(=O)c2ccc(Cl)cc2)cc2c(=O)n3ccccc3nc2n1CCN1CCOCC1 was read as SW480 rereplic 12%, KB-3-1 cytotox inactive, HT1080 IDH1KD tx 2%, HT1080-NT tox 12%, KB-V1 MDR tox 13µM* and MCF10A rereplic 22%.
O=c1oc2ccccc2c(N2CCCCC2)c1CN1CCCC1 was read as SW480 rereplic -6%, KB-3-1 cytotox inactive, HT1080 IDH1KD tx -18%, HT1080-NT tox 7%, KB-V1 MDR tox 23µM* and MCF10A rereplic 4%.
O=C(c1ccc2c(c1)OCCO2)N1CCCCC1 was read as SW480 rereplic -3%, KB-3-1 cytotox inactive, HT1080 IDH1KD tx 6%, HT1080-NT tox 12%, KB-V1 MDR tox inconclusive and MCF10A rereplic -4%.
COc1ccc2c(c1)N(C)/C(=C/c1cccc[n+]1C)S2 was read as SW480 rereplic 3%, KB-3-1 cytotox 1.6µM*, HT1080 IDH1KD tx 13µM*, HT1080-NT tox inconclusive, KB-V1 MDR tox inactive and MCF10A rereplic -15%.
Cn1c(=O)c2cc(S(=O)(=O)Nc3cc(C(=O)O)cc(C(=O)O)c3)ccc2n(C)c1=O was read as SW480 rereplic -133%, KB-3-1 cytotox inactive, HT1080 IDH1KD tx 5%, HT1080-NT tox 7%, KB-V1 MDR tox inactive and MCF10A rereplic -6%.
For COc1ccc(C(=O)Nc2cnn(Cc3ccc(Cl)cc3)c2)cc1OC the results were SW480 rereplic -694%, KB-3-1 cytotox 5.8µM*, HT1080 IDH1KD tx inconclusive, HT1080-NT tox inconclusive, KB-V1 MDR tox inactive and MCF10A rereplic 12µM*.
CC1CN(S(=O)(=O)c2cccc(C(F)(F)F)c2)CC(C)O1 (centres undefined) was read as SW480 rereplic -13%, KB-3-1 cytotox inactive, HT1080 IDH1KD tx 3%, HT1080-NT tox 0%, KB-V1 MDR tox inactive and MCF10A rereplic -1%.
Cc1cccc(-c2nc(CN3CCCC(C(=O)NCCc4ccc(Cl)cc4)C3)c(C)o2)c1 (centres undefined) was read as KB-3-1 cytotox inconclusive and KB-V1 MDR tox inactive.
`CN(c1ccc(F)cc1)S(=O)(=O)c1ccc(Cl)c(C(=O)NCC2(N3CCOCC3)CCCCC2)c1` gave SW480 rereplic -7%, KB-3-1 cytotox inactive, HT1080 IDH1KD tx -5%, HT1080-NT tox 0%, KB-V1 MDR tox 18µM* and MCF10A rereplic 9%.
For COc1ccc(NC(=O)COC(=O)c2cc(OC)c(OC)cc2NC(=O)c2ccco2)cc1OC the results were SW480 rereplic 10µM*, KB-3-1 cytotox inactive, HT1080 IDH1KD tx inconclusive, HT1080-NT tox inconclusive, KB-V1 MDR tox inactive and MCF10A rereplic inconclusive.
Cc1cccc(NC(=O)Cn2cnc3c(oc4ccccc43)c2=O)c1C was read as SW480 rereplic -4%, KB-3-1 cytotox inactive, HT1080 IDH1KD tx -7%, HT1080-NT tox 0%, KB-V1 MDR tox inactive and MCF10A rereplic 2%.
For O=C(N/N=C1\CC(c2ccccc2)Oc2ccccc21)c1ccc(O)cc1 (centres undefined) the results were SW480 rereplic 5%, KB-3-1 cytotox inactive, HT1080 IDH1KD tx -9%, HT1080-NT tox -14%, KB-V1 MDR tox inactive and MCF10A rereplic inconclusive.
Screening CC(Sc1nc(-c2ccc(F)cc2)cs1)C(=O)N1c2ccccc2CC1C (centres undefined) returned SW480 rereplic inconclusive, KB-3-1 cytotox inactive, HT1080 IDH1KD tx inconclusive, HT1080-NT tox inconclusive, KB-V1 MDR tox inconclusive and MCF10A rereplic 21µM*.
CN(C)CCNC(=O)c1cccc(-c2cc(NC=O)c3ncc(-c4cccc(C(F)(F)F)c4)n3c2)c1 was read as KB-3-1 cytotox inactive, HT1080 IDH1KD tx 16µM*, HT1080-NT tox 29µM* and KB-V1 MDR tox inactive.
O=c1cc(C(F)(F)F)nc(-n2[nH]c3c(c2=O)CCCC3)[nH]1 was read as SW480 rereplic inconclusive, KB-3-1 cytotox inconclusive, HT1080 IDH1KD tx -28%, HT1080-NT tox -26%, KB-V1 MDR tox inconclusive and MCF10A rereplic -8%.
CN(C)CC1CCC/C(=C/c2ccc(Cl)cc2)C1=O (centres undefined) was read as SW480 rereplic inconclusive, KB-3-1 cytotox inconclusive, HT1080 IDH1KD tx inconclusive, HT1080-NT tox -16%, KB-V1 MDR tox inconclusive and MCF10A rereplic 18µM*.
For Nc1nnc(COc2cccc(C(F)(F)F)c2)s1 the results were SW480 rereplic -5%, KB-3-1 cytotox inactive, HT1080 IDH1KD tx 2%, HT1080-NT tox 5%, KB-V1 MDR tox inactive and MCF10A rereplic -1%.
